Screening results deposited in PubChem BioAssay by Broad Institute.
TcdB GH inh = TcdB glycohydrolase inhibitors, primary screen, biochemical, single point, plate reader; Toxin B (Clostridioides difficile), P18177; TcdB glycohydrolase enzymatic assay; inhibition, % at 9.99 µM; actives 0.24% (n = 350,000); AID 652162, 2013; in the data active means inhibition above about 10%
Target sequence (P18177 whole entry, looked up): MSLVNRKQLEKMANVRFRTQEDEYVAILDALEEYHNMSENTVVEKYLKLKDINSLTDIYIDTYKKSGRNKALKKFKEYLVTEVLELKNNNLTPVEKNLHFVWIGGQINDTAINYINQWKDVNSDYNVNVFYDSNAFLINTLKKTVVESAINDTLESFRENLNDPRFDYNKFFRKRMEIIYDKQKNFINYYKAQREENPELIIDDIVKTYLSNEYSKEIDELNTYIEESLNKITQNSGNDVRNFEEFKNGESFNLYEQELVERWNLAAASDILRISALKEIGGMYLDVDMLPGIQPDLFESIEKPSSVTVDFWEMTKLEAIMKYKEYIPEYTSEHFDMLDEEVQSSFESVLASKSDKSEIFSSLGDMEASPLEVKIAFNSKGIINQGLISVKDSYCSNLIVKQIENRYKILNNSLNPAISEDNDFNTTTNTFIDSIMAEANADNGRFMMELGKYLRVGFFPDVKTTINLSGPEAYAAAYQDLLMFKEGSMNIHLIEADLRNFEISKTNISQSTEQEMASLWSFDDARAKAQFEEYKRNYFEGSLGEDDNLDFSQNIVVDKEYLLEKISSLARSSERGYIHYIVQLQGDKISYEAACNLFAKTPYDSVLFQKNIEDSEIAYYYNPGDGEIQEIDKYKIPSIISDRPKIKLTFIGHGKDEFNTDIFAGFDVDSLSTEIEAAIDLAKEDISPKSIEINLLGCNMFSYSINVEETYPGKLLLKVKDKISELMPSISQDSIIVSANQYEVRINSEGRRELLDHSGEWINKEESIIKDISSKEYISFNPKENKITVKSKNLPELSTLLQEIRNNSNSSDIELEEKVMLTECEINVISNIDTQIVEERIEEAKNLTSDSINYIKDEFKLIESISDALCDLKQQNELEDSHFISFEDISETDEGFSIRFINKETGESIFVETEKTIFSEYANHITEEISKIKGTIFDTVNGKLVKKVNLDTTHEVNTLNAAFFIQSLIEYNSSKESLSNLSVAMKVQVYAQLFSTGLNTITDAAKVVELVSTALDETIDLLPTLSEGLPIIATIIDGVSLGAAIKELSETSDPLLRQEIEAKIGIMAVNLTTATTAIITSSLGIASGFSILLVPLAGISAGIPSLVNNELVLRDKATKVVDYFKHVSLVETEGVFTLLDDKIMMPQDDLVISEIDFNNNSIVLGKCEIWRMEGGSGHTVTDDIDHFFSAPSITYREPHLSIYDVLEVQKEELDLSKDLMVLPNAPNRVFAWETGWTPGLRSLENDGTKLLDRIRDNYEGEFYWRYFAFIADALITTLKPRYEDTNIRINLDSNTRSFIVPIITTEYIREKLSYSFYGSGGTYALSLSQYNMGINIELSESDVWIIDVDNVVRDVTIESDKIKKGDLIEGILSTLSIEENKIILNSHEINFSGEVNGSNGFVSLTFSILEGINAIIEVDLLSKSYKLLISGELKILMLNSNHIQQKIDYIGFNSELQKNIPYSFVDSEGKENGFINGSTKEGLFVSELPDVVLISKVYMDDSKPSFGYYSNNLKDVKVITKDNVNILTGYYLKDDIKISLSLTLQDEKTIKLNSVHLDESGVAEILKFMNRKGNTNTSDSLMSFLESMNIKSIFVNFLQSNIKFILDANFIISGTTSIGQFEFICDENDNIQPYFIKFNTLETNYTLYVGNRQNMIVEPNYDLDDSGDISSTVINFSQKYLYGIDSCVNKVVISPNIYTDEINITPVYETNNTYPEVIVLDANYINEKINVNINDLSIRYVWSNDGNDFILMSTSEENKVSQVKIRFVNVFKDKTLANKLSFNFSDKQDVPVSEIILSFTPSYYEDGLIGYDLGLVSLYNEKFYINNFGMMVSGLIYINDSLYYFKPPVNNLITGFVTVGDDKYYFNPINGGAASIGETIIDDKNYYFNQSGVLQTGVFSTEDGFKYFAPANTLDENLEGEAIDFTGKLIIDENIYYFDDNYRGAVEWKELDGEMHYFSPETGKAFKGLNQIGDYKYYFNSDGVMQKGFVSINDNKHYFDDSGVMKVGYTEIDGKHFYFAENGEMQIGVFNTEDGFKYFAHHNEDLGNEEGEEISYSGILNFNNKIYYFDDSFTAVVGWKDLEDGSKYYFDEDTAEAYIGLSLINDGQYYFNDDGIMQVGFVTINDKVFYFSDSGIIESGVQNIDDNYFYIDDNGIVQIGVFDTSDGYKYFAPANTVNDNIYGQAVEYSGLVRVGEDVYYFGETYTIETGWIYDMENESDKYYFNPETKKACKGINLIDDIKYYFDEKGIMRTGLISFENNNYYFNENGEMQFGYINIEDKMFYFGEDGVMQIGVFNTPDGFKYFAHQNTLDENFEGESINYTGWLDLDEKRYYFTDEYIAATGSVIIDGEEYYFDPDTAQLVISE
Mtb BioA inh = M. tuberculosis BioA enzyme inhibitors, primary screen, biochemical, plate reader, single point, HTS; inhibition, % at 9.99 µM; actives 0.096% (n = 360,000); AID 602481, 2012; purified M. tuberculosis BioA enzyme; 7,8-diaminopelargonic acid synthase BioA (Mycobacterium tuberculosis); in the data active means inhibition above about 40%
Yp Topo-I inh = Yersinia pestis topoisomerase I inhibitors, primary screen, biochemical, cleavage product accumulation, plate reader, single point; Y. pestis Topo-I cleavage product accumulation; activity, % at 10 µM; actives 0.064% (n = 360,000); AID 504884, 2011; in the data active means activity above about 50%, passing the limit was not always enough
Each line names hits and unclear results; the compound was inactive in the other large screens. The list is not random: actives were taken first. Their share in the collection is about 0.32%.

C=CCn1c(SCC(=O)O)nnc1-c1ccc(C(C)(C)C)cc1	none (no result: TcdB GH inh)
C[C@H](CO)N1C[C@H](C)[C@H](CN(C)C(=O)C2CCC2)Oc2cc(C#CC3CC3)ccc2S1(=O)=O	none (no result: Yp Topo-I inh)
CCOC(=O)C1=C(C)Nc2nnnn2C1c1ccc(OC)c(Br)c1 (stereo not drawn)	TcdB GH inh 12
CCCc1cn([C@H]2C[C@@H]3O[C@@H](CO)CC[C@@H]3O[C@@H]2CCc2ccc(-c3ccc(OC)cc3)cc2)nn1	none (no result: Mtb BioA inh, Yp Topo-I inh)
CC(=O)N(C)C[C@@H]1Oc2cc(-c3ccc(C)cc3)ccc2S(=O)(=O)N([C@@H](C)CO)C[C@H]1C	none (no result: Yp Topo-I inh)
CC(C)NC(=O)Nc1ccc2c(c1)CC(=O)N([C@H](C)CO)C[C@H](C)[C@@H](CN(C)C(=O)NC1CCCCC1)O2	none (no result: Yp Topo-I inh)
CCC(=O)c1ccc(OCC(=O)O)cc1	none (no result: TcdB GH inh, Mtb BioA inh)
COc1ccc(NC(=O)N[C@@H]2CC[C@@H](CCNS(=O)(=O)c3cccc(Cl)c3)O[C@@H]2CO)cc1	none (no result: Yp Topo-I inh)
Cc1ccccc1Nc1ccc2nonc2c1[N+](=O)[O-]	none
COCCNC(=O)C[C@@H]1CC[C@@H]2[C@@H](COc3ccc(NC(=O)Nc4ccccc4)cc3C(=O)N2C)O1	none (no result: Yp Topo-I inh)
Cc1ccc(CSc2nc3c(c(N(C)C)n2)CCCC3)cc1	Yp Topo-I inh 59 (no result: TcdB GH inh)
CCOC(=O)/C(=N/Nc1ccc(Br)cc1)N1CC(C)OC(C)C1 (stereo not drawn)	TcdB GH inh 34 (no result: Mtb BioA inh)
O=C(NC(=S)Nc1ccc(O)cc1)c1cncc(Br)c1	TcdB GH inh 15 (no result: Mtb BioA inh)
CCOC(=O)c1c(NC(=O)CCc2ccc(CC)o2)sc(C)c1C	Yp Topo-I inh 57
N#C/C(=C\c1ccc(N2CCOCC2)o1)C(=O)Nc1ccc(O)cc1	TcdB GH inh 19
Cc1noc(C)c1S(=O)(=O)N(C)C[C@H]1Oc2ccc(NC(=O)CCCN(C)C)cc2C(=O)N([C@H](C)CO)C[C@H]1C	none (no result: Yp Topo-I inh)
COC(=O)c1c(NC(=O)CCc2ccc(C)o2)sc(C)c1C	none (no result: TcdB GH inh)
CO[C@@H]1CN(C)C(=O)c2ccc(NC(C)=O)cc2OC[C@H](C)N(C(=O)C2CC2)C[C@@H]1C	none (no result: Yp Topo-I inh)
C[C@H](O)C#Cc1cnc2c(c1)C(=O)N([C@@H](C)CO)C[C@@H](C)[C@@H](CN(C)Cc1cccc(F)c1)O2	none (no result: Yp Topo-I inh)
CN1CCN(C(=O)C[C@H]2C=C[C@H](NC(=O)Cc3ccccn3)[C@H](CO)O2)CC1	none (no result: Yp Topo-I inh)
Cc1ccc(CNCCCn2cnc(C(=O)Nc3ccc(C)c(C)c3)n2)o1	TcdB GH inh 14
COCCNC(=O)C[C@@H]1CC[C@@H]2[C@H](COc3ccc(NC(=O)Nc4ccccc4)cc3C(=O)N2C)O1	none (no result: Yp Topo-I inh)
O=C(c1ccc(Br)o1)N1CCN(Cc2ccc3c(c2)OCO3)CC1	none (no result: TcdB GH inh)
CC(C)CCn1c(=O)c2ccccc2n2c(=S)[nH]nc12	none
COCC(=O)Nc1ccc2c(c1)OC[C@H](C)N(CCc1ccccc1)C[C@@H](C)[C@H](OC)CN(C)C2=O	none (no result: Yp Topo-I inh)
C[C@H](CO)N1C[C@H](C)[C@H](CN(C)C(=O)NC2CCCCC2)Oc2ccc(N(C)C)cc2CC1=O	none (no result: Yp Topo-I inh)
COc1ccc(C)cc1NC(=O)C(OC(=O)C1=NNC(=O)CC1)c1ccccc1 (stereo not drawn)	TcdB GH inh 13
O=C(OC1CCOC1=O)c1cc(-c2cccs2)nc2ccccc12 (stereo not drawn)	none
Cc1ccc(C(=O)Nc2ccc(N3CCCC3)cc2)cc1	none
CCCNC(=O)C[C@H]1CC[C@@H]2[C@@H](COc3ccc(NC(=O)c4ccc5c(c4)OCO5)cc3C(=O)N2C)O1	TcdB GH inh 12 (no result: Yp Topo-I inh)
Cc1ccc(-c2cc(C(=O)OC3CCOC3=O)c3ccccc3n2)c(C)c1 (stereo not drawn)	TcdB GH inh 18
O=C(N/N=C/c1cccnc1)c1ccc([N+](=O)[O-])cc1Cl	none (no result: TcdB GH inh, Mtb BioA inh)
Cc1c(O)ccc(NC(=O)/C=C/c2ccccc2)c1C	TcdB GH inh 17 (no result: Mtb BioA inh)
NC(=O)CC(NC(=O)c1ccccc1)c1ccc(NCCc2ccc(F)cc2)c([N+](=O)[O-])c1 (stereo not drawn)	TcdB GH inh 10
CCNC(=O)C[C@H]1CC[C@@H]2[C@@H](COc3ccc(NC(C)=O)cc3C(=O)N2C)O1	TcdB GH inh 25 (no result: Yp Topo-I inh)
CCOCCCn1c(=O)c2ccccc2n2c(=S)[nH]nc12	TcdB GH inh 25
O=[N+]([O-])c1c(Nc2ccccc2O)ccc2nonc12	TcdB GH inh 13
CCC(=O)N1CC2(C1)[C@H](c1ccc(-c3ccc(C#N)cc3)cc1)[C@@H](CO)N2C(C)=O	none (no result: Mtb BioA inh, Yp Topo-I inh)
O=C(N/N=C/c1ccccn1)c1ccc([N+](=O)[O-])cc1Cl	TcdB GH inh 11
COCC(=O)Nc1ccc2c(c1)C(=O)N(C)C[C@@H](OC)[C@H](C)CN(Cc1ccccc1C(=O)O)[C@H](C)CO2	none (no result: Yp Topo-I inh)
COc1cc(/C=N/N2C(=O)c3ccccc3C2=O)ccc1O	none
O=C(COC(=O)CCC1CCCC1)Nc1ccccc1Sc1ccccc1	Yp Topo-I inh 64 (no result: Mtb BioA inh)
Cc1noc(C)c1NC(=O)Nc1ccc2c(c1)C(=O)N([C@@H](C)CO)C[C@@H](C)[C@@H](CN(C)C(=O)Nc1ccc(C(F)(F)F)cc1)OCCCC[C@@H](C)O2	none (no result: Yp Topo-I inh)
O=C(COC(=O)/C=C/c1ccccc1)Nc1cccnc1Cl	none
Cc1ccc(S(=O)(=O)Oc2ccc(/C=N/NC(=O)c3nn(C)cc3[N+](=O)[O-])cc2)cc1	TcdB GH inh 14 (no result: Mtb BioA inh)
C[C@@H]1CN([C@@H](C)CO)S(=O)(=O)c2ccc(C3=CCCCC3)cc2O[C@@H]1CN(C)Cc1ccncc1	none (no result: Yp Topo-I inh)
CNC(=O)[C@@]1(Cc2ccccc2)C=C[C@@H](C)N1C(=O)OC	none
CC(C)C#Cc1cnc2c(c1)C(=O)N([C@@H](C)CO)C[C@H](C)[C@@H](CN(C)Cc1ccc3c(c1)OCO3)O2	none (no result: Yp Topo-I inh)
Cc1ccccc1-c1nc(P(=O)(c2ccccc2)c2ccccc2)c(N2CCOCC2)o1	Yp Topo-I inh 53 (no result: Mtb BioA inh)
Cc1nc2sc(C(c3ccco3)N3CCN(c4ccccc4F)CC3)c(O)n2n1 (stereo not drawn)	none (no result: TcdB GH inh)
CC(C)NC(=O)N[C@H]1C=C[C@H](CC(=O)NC2Cc3ccccc3C2)O[C@@H]1CO	none (no result: Yp Topo-I inh)
CCOC(=O)C1CCN(C(=O)Nc2ccc3nccnc3c2)CC1	none (no result: TcdB GH inh)
CCn1c(=O)n(CC)c2cc(N3CCCC3)c(NC(=O)c3ccc(F)cc3)cc21	none
NC(=O)c1ccc(NC(=O)CSc2nnc(C3CC3)n2C2CC2)cc1	TcdB GH inh 12
CN(C)C(=O)C[C@H]1CC[C@@H]2[C@H](COC[C@H](O)CN2Cc2ccc(C(F)(F)F)cc2)O1	none (no result: TcdB GH inh, Yp Topo-I inh)
CC=Cc1ccc2n(c1=O)C[C@H]1[C@H](CO)[C@@H](C(=O)NCC3CC3)N(C(=O)C3CCOCC3)[C@@H]21 (mixture of isomers)	none (no result: Yp Topo-I inh)
Cc1nc(C)c(C(=O)Nc2ccccc2)s1	none (no result: TcdB GH inh)
Cc1ccc(S(=O)(=O)Oc2ccccc2/C=N/NC(=O)c2nn(C)cc2[N+](=O)[O-])cc1	none (no result: TcdB GH inh)
CCNC(=O)C[C@H]1CC[C@@H]2[C@H](COc3ccc(NC(C)=O)cc3C(=O)N2C)O1	TcdB GH inh 12 (no result: Yp Topo-I inh)
Cc1ccc(NC(=O)c2ncn(CCCNCc3ccccc3)n2)cc1C	none
Cn1cc(S(=O)(=O)CC(=O)N2CCCc3ccccc32)c2ccccc21	TcdB GH inh 11
Fc1cccc(NC(=S)NNc2c3ccccc3nc3ccccc23)c1	TcdB GH inh 20 (no result: Mtb BioA inh)
